Bioassay records deposited in PubChem by National Center for Advancing Translational Sciences (NCATS).
Rows were chosen to be rich in hits. Some 4.8% of all compounds tested hit in one or more screens of this group.
TGFb SMAD3 inh: blocks TGF-b signaling | Potency, µM (titrated, usually from 46.1 µM), for the others: top-dose activity, negative = inhibition, actives largely listed as inhibitors | hit rate 1.2% among 410,000 | AID 588855 | HepG2 CAGA-GFP TGF-b/SMAD3 reporter, GFP fluorescence, 18 h; TGF-beta stimulated, 500 pg/mL final; further: potency means the concentration at half of the fitted maximal effect; on the % scale 0 is the no-effect control and ±100 the full control effect; nearly all actives have a fitted effect of over 65% in size
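GFP signal (ex488/em500-530) from TGF-beta-stimulated HEPG2 CAGA-GFP cells, 500 pg/mL final, 18 h at 37 degrees C in DMEM plus 1% FBS, normalized to unstimulated and DMSO-stimulated controls.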
HepG2 tox: counter-screen for TGF-b inhibitors: cytotoxicity in HepG2 cells; HepG2 CAGA-GFP viability, ATP luminescence, 18 h; Potency, µM (highest dose often 46.1 µM), without a hit: top-dose activity change, negative = cytotoxicity, actives largely listed as cytotoxic; hit rate 0.76% among 410,000; AID 588856; further: potency means the concentration at half of the fitted maximal effect
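CellTiter-Glo luminescence gave cytotoxicity after 18 hours at 37 degrees C. The cells were HepG2 CAGA-GFP in 1% FBS DMEM, stimulated with 500 pg/mL TGF-beta after compound addition. %Activity was normalised to no-cell wells (complete cell-killing) and DMSO (no toxicity), and curves were fitted and classified.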
DRD3 antagonist: antagonists of human D3 dopamine receptor. hit rate 2.5% among 360,000. D3R cells, DiscoveRx beta-arrestin luminescence, antagonist mode; hits give low values. P35462. max response, negative = inhibition, %; in the data active means max response below about -50%; inconclusive means no clear call, values can overlap the other calls; further: on the % scale 0 is the no-effect control and ±100 the full control effect
Target sequence (P35462 whole entry, looked up): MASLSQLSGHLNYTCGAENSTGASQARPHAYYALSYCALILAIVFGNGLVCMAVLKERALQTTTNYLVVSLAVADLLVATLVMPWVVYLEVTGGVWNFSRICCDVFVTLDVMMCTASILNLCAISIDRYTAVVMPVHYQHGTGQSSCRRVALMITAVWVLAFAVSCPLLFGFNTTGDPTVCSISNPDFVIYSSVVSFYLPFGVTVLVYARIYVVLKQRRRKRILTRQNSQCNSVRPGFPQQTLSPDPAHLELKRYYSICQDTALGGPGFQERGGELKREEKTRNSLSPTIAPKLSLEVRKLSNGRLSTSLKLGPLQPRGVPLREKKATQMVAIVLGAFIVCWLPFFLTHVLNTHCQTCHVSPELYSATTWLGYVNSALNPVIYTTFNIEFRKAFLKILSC
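Cells expressing the human receptor were seeded at 1500 cells/well, incubated overnight at 37 degrees C in 5% CO2, then exposed to library compounds with dopamine controls for 90 minutes at 37 degrees C before luminescent detection.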
DRD3 agonist: activates the human D3 dopamine receptor; D3R DiscoveRx beta-arrestin cells, luminescence, 90 min; hit rate 0.58% among 410,000; max activation, %; AID 652048; in the data active means max activation above about 30%; further: 0% is about no effect
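Cells at 1500/well, incubated overnight, then treated with pinned compounds (dopamine as control) for 90 min at 37 degrees C. DiscoveRx reagent added for 30 - 60 minutes at room temperature; luminescence read.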
ATXN2 expr inh: reduces ATXN2 reporter expression in HEK-293 cells; HEK-293 ATXN2-luciferase reporter, luminescence, 24 h; Potency, µM (highest dose often 57 µM), without a hit: at the top dose activity change, negative = inhibition, hits mostly inhibitors; hit rate 0.72% among 360,000; further: potency means the concentration at half of the fitted maximal effect; on the % scale 0 is the no-effect control and ±100 the full control effect; nearly all actives have a fitted effect of over 55% in size
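qHTS (up to 57 uM final) was run with 24 h compound exposure of reporter cells at 37 °C. Each well was multiplexed: SteadyGlo luminescence measured ATXN2-luciferase expression after a fluorogenic Gly-Phe-AFC viability readout (25 uM final).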
ATXN viability: cell viability loss in ATXN counter-screen | S2 cells (HEK-293 line with an ATXN2-luciferase reporter) viability, CellTiter-Fluor protease fluorescence, 24 h | Potency, µM (titrated, usually from 56.7 µM), usual class: cytotoxic | hit rate 0.49% among 400,000 | AID 651635; further: potency means the concentration at half of the fitted maximal effect; nearly all actives have a fitted effect of over 40% in size
Starred values were filed as active, the others as inactive; i = inactive; ? = inconclusive; . = no result shown; ! = not active in a repeat; [ ] = another dose, or the depositor's remark. Unless noted, the call rests on the fitted dose curve; in most records, active means well fitted curve in the direction sought with a large enough effect; inconclusive means small, poorly fitted or top-dose-only effect, or another doubt; inactive means no such curve, though single readings can be large; an effect the other way counts as inactive or inconclusive.

SMILES	TGFb SMAD3 inh	HepG2 tox	DRD3 antagonist	DRD3 agonist	ATXN2 expr inh	ATXN viability
CC(=O)N=C1C=CC(=CN(O)C(C)(C)Cc2ccccc2)C=C1	5.4%	-15.3%	-53.8*	2.2	8.6%	i
Cc1ccc(C(=O)NC(=S)Nc2ccc(-c3ccc(CO)o3)cc2)cc1	-2.4%	-17.8%	82.1	60.7*	-12.3%[11.3 µM]	?
CN1CCN(C2=Nc3ccccc3Oc3ccc(Cl)cc32)CC1	9.6%	-8.0%	-110.3*	-78.7	-0.2%	i
COc1ccc(-n2nc(C(=O)N3CCN(c4ccccc4OC)CC3)c3c4ccccc4n(C)c3c2=O)cc1Cl	-0.5%	-25.0%	.	-11.2	5.6%	i
O=c1cc(/C=C/c2ccc([N+](=O)[O-])cc2)c2ccccc2[nH]1	35.3%	14.6%	.	.	.	.
CCC(NC(C)C)C(O)c1ccc(O)c(O)c1 (stereo not given)	13.5%	-3.2%	30.1	34.0*!	-0.4%	i
NS(=O)(=O)c1ccc(CCNc2nn3c(-c4cccc(OC(F)(F)F)c4)cnc3s2)cc1	?	-23.5%	78.6	24.8	25.1µM*	?
O=C1CCCN1c1ccc(S(=O)(=O)N2CCCCC2)cc1[N+](=O)[O-]	-6.1%	6.31µM*	13.2	8.3	2.5%	i
O=S(=O)(Nc1ccc(Cl)cc1)c1cccc(S(=O)(=O)c2ccc(Cl)c(Cl)c2)c1	14.1µM*	-77.7%	.	-1.3	?	?
COc1ccc(C(=O)N2CCCC(c3ccccc3)C2)cc1 (stereo not given)	-6.6%	-8.4%	?	-2.2	5.7%	i
COc1ccc2c(c1)c(=O)c(S(=O)(=O)c1ccc(C)c(C)c1)cn2CC(=O)Nc1ccccc1	1.7%	-12.3%	.	-7.5	6.3%	i
CCN(CC)S(=O)(=O)c1ccc2nc(NC(=O)c3ccco3)sc2c1	-9.7%	-23.7%	1.1	3.8	-1.2%[11.3 µM]	i
Cc1ccc(N2CC(NC(=O)c3cccs3)CC2=O)cc1C (stereo not given)	0.1%	-4.5%	.	4.3	.	.
Cc1ccc(C)c(NC(=O)N2CCN(C(=O)c3nsc4ccccc34)CC2)c1	-16.6%	9.2%	.	-3.3	.	.
CCOC(=O)c1ccc(N2C(=O)c3n[nH]c(C)c3C2c2ccccc2)cc1 (stereo not given)	5.3%	-15.3%	-16.2	-23.2	7.8%	i
CCn1c(C(=O)O)c(CC(=O)NC2CCCCCC2)c2ccccc21	-3.4%	4.5%	-89.3*	7.0	5.6%	i
CC[C@]12c3[nH]c4cc(-c5ccco5)ccc4c3CCN1C(=O)[C@@H](CC(=O)NCCCOC)C[C@@H]2C(=O)N1CCN(C(=O)C2CC2)CC1	0.1%	-1.9%	?	16.4	4.3%	i
COc1ccc(N2CC(NC(=O)C(c3ccccc3)c3ccccc3)CC2=O)cc1OC (stereo not given)	-20.0%	1.0%	.	1.5	8.9%	i
Nc1c(C(=O)O)ccc2c1C(=O)c1ccccc1C2=O	-0.5%	-16.9%	?	-11.5	1.4%	?
C=CCn1c(-c2ccc(Cl)cc2)c[nH]c1=S	-11.0%	-6.4%	-109.1*	-0.6	4.9%	i
OCCN1CCN(Cc2ccc3c(c2)CN(Cc2cccn2-c2ccccn2)CCO3)CC1	.	.	.	.	.	i
COc1cccc(CNC(=O)CCC2CCCN(C(=O)CCC(F)(F)F)C2)c1 (stereo not given)	1.0%	-23.8%	-27.0	-6.7	4.0%	i
COc1ccc(-c2cnnc(N/N=C/c3ccc(-c4ccc([N+](=O)[O-])cc4)o3)n2)cc1	-13.8%	1.4%	12.7	0.2	?	?
CCOC(=O)c1ccc(N2C(=O)c3n[nH]c(-c4ccco4)c3C2c2ccccc2OC)cc1 (stereo not given)	?	5.01µM*	.	6.5	?	?
Cc1cccc(-c2nc(SCC(=O)NCC3CCCO3)c3c(=O)n(C)c(=O)n(C)c3n2)c1 (stereo not given)	2.1%	-3.9%	.	12.6	10.5%	i
SMILES	TGFb SMAD3 inh	HepG2 tox	DRD3 antagonist	DRD3 agonist	ATXN2 expr inh	ATXN viability
O=[N+]([O-])c1cc([N+](=O)[O-])c2cc3ccccc3nc2c1	?	-2.3%	-79.9*	-27.6	17.6%	?
COc1cccc(Oc2cc(NN3CCCCC3)c([N+](=O)[O-])cc2[N+](=O)[O-])c1OC	10.6%	7.7%	-64.7*	-14.9	4.3%	i
O=C1Nc2ccc(Br)cc2/C1=C/C(=O)c1ccc2c(c1)OCO2	?	-110.5%	?	-11.5	.	20µM*
O=c1c2c(nc3c(-c4ccc(Cl)cc4)c[nH]n13)CCC2	?	-25.2%	2.1	0.0	12.6µM*	?
COc1ccc(C(CNC(=O)c2oc3ccc(Cl)cc3c2C)N2CCCCC2)cc1 (stereo not given)	12.5%	3.4%	-103.3*	-17.9	3.6%	i
COCCCNc1ncnc2sc(C(=O)N3CCOCC3)c(C)c12	.	.	.	.	.	i
Cc1nc2ccc(S(=O)(=O)NC(CC(C)C)C(=O)NCc3ccc(Cl)cc3)cc2s1 (stereo not given)	?	-4.1%	.	5.5	-36.9%	?
COc1ccc(CCN(C)C(=O)c2cccc(S(=O)(=O)N3CCN(c4ccc(F)cc4)CC3)c2)cc1OC	11.2µM*	-38.8%	13.2	9.8	.	?
O=S(=O)(CCSc1nc2ccccc2o1)c1nc2ccccc2s1	?	-102.5%	-61.8*	-11.5	28.2µM*	.
COCCN1CCN(C(=O)c2cnn(-c3nccc(-c4ccccc4OC)n3)c2-c2ccco2)CC1	.	.	.	.	.	i
CCOC(=O)c1sc(NC(=O)c2c(-c3ccccc3)c(-c3ccccc3)nn(C)c2=O)nc1C	0.0%	5.8%	.	11.8	.	.
OC(CNCc1ccc(F)cc1)(c1ccc(F)cc1)c1ccc(F)cc1	-14.7%	-80.7%	-51.2*	1.6	.	.
CN(C)CCNC(=O)C(=O)NCC(c1cccnc1)N1CCN(c2ccccc2)CC1 (stereo not given)	14.5%	3.1%	.	4.6	5.8%	i
CCOc1ccc(C(=O)OCCN(CC)CC)cc1	4.4%	13.8%	5.8	-5.4	21.2%	i
O=C(C1CCCCC1)N1CCCC(c2nc3c(nnn3Cc3ccccc3)c(=O)[nH]2)C1 (stereo not given)	?	-6.3%	-108.4*	8.6	0.8%	i
COc1ccc(CN2CCCC(CNC(=O)c3ccc(F)cc3)C2)c(F)c1 (stereo not given)	2.8%	-10.0%	0.0	-17.3	-17.4%	i
C=CCN(C(=O)CSC1=NC(=O)CN1C(C)=O)c1nc(C)c(-c2ccccc2)s1	12.6µM*	-14.2%	?	1.6	2.4%	i
